In the supplement of paper PMC10981050:
Values joined by “and” are separate entries in the source; they are usually repeats but may differ in a detail not shown here. Equal values may be shown once. Where a name gives a salt, the structure may show the parent alone.

Experiments:
Assay in all cases: cell viability relative to vehicle control; higher = less cytotoxic
Settings in all cases: 10 µM
K562 = test system: K562
In short: (§1)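 CRISPR-edited mutant clones and isogenic wild-type clones from four leukaemia lines were screened against Selleck bioactive, kinase and epigenetic probe libraries, with identity-inconsistent compounds excluded. Each compound was acoustically dispensed at a single 10 µM dose into 384-well plates holding 2000 cells in 50 µL medium per well. After 48 h the supernatant was removed and CellTiter-Glo luminescence was read. Viability was expressed as percent of the on-plate vehicle control and analysed in Genedata Screener.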

MARIMO = test system: MARIMO
In short: as §1

MOLM14 = test system: MOLM14
In short: as §1

OCI-AML2 = test system: OCI-AML2
In short: as §1

Row | SMILES | cell viability (K562; SRSF2 genotype: SRSF2 P95H/wt) | cell viability (K562; SRSF2 genotype: SRSF2 wt/wt) [%] | cell viability (MARIMO; SRSF2 genotype: SRSF2 P95H/wt) [%] | cell viability (MARIMO; SRSF2 genotype: SRSF2 wt/wt) [%] | cell viability (MOLM14; SRSF2 genotype: SRSF2 P95H/wt) [%] | cell viability (MOLM14; SRSF2 genotype: SRSF2 wt/wt) [%] | cell viability (OCI-AML2; SRSF2 genotype: P95H/wt) [%] | cell viability (OCI-AML2; SRSF2 genotype: wt/wt) [%]
1 | CC(=O)N[C@@H](CC(C)C)C(=O)N[C@@H](CC(C)C)C(=O)N[C@H](C=O)CCCNC(=N)N [Leupeptin Hemisulfate] | 94.1% and 83.4% | 86.2 | 90.8 | 97.3 | 85.8 | 90.1 | 97.4 | 97.7
2 | Cc1cc(O)cc(O)c1 [Orcinol] | 110% and 104% | 104 | 100 | 98.8 | 113 | 107 | 98.7 | 107
3 | CCC(CC)n1ccc2c(C(=O)NCc3c(C)cc(C)[nH]c3=O)cc(C#N)cc21 | 107% and 101% | 95.5 | 103 | 112 | 100 | 100 | 95 | 102
4 | Cc1ccc2c(c1)C(=O)C1(O)CCN(c3ccccc3)C1=N2 (single isomer, unassigned; (-)) [(-)-Blebbistatin] | 93.5% and 92.5% | 94 | 88.4 | 98.6 | 61.3 | 60.7 | 80.5 | 90.4
5 | C=C(C)[C@@H]1CC[C@]2(C(=O)O)CC[C@]3(C)[C@H](CC[C@@H]4[C@@]5(C)CC[C@H](OC(=O)CC(C)(C)C(=O)O)C(C)(C)[C@@H]5CC[C@]43C)[C@@H]12 [Bevirimat] | 102% and 101% | 99.7 | 107 | 107 | 106 | 103 | 97 | 108
6 | COc1cc2oc(-c3ccccc3)cc(=O)c2c(OC)c1OC [5,6,7-Trimethoxyflavone] | 109% and 110% | 107 | 99.9 | 96.3 | 111 | 110 | 85.1 | 87.3
7 | CC(C)OC(=O)CCC/C=C\C[C@@H]1[C@@H](/C=C/[C@@H](O)COc2cccc(C(F)(F)F)c2)[C@H](O)C[C@@H]1O [Travoprost] | 67.1% and 66.4% | 65 | 57.9 | 40.1 | 79.1 | 94.4 | 23.5 | 37.8
8 | O=C1NC(=O)/C(=C/c2ccc3nccc(-c4ccncc4)c3c2)S1 | 62.8% and 84% | 69.7 | 54.6 | 50.5 | 40.1 | 42 | 25.4 | 28.8
9 | CCc1c(C(=O)NCCc2ccc(N3CCCCC3)cc2)[nH]c2ccc(Cl)cc12 | 107% and 104% | 111 | 106 | 108 | 85.4 | 102 | 112 | 107
10 | CCC(C)C(NC(=O)C(C(C)CC)N(C)C(C)=O)C(=O)NC(C(=O)NC(CC(C)C)C(=O)C1(C)CO1)C(C)O (stereo not drawn) [Epoxomicin (BU-4061T)] | 1.56% and 1.91% | 0.91 | 0.3 | 0.71 | 0.14 | 0.17 | 0.15 | 0.14
11 | CCc1cccc(CC)c1NC(=O)N1Cc2[nH]nc(NC(=O)c3ccc(N4CCN(C)CC4)cc3)c2C1 | 29.9% and 41.4% | 25.5 | 69.2 | 70.3 | 19.8 | 13.4 | 12.8 | 23.3
12 | O=C(NCCO)c1cccc(-c2cc(Nc3ccc(OC(F)(F)F)cc3)ncn2)c1 | 12.1% and 23% | 20.1 | 69.5 | 76.6 | 93.2 | 91.3 | 65 | 72.3
13 | O=S(=O)(O)CCS [Mesna (Uromitexan, Mesnex)] | 107% and 96% | 103 | 94.2 | 110 | 104 | 100 | 92 | 104
14 | CC(C)CCCC(C)C1CCC2C3=CC=C4CC(O)CCC4(C)C3CCC21C (stereo not drawn) [7-Dehydrocholesterol] | 88.5% and 88.6% | 96.5 | 87.6 | 87 | 86.6 | 93.9 | 94.2 | 94.7
15 | C=C[C@@]1(C)CC(=O)[C@]2(O)[C@@]3(C)[C@@H](O)CCC(C)(C)[C@@H]3[C@H](O)[C@H](OC(C)=O)[C@@]2(C)O1 [Forskolin] | 96.8% and 104% | 94 | 99 | 88.6 | 92.6 | 101 | 105 | 96.1
16 | Cc1cc(C)nc(NS(=O)(=O)c2ccc(N)cc2)n1 [Sulfamethazine] | 108% and 111% | 108 | 105 | 109 | 110 | 110 | 119 | 96.2
17 | COc1ccc2[nH]cc(CCNC(C)=O)c2c1 [Melatonin] | 104% and 109% | 100 | 109 | 101 | 103 | 105 | 118 | 103
18 | O=C(O)c1cc(=O)cc(C(=O)O)o1 [Chelidonic acid] | 105% | 113 | 110 | 106 | 101 | 107 | 110 | 105
19 | O=C(NC[C@H](O)CN1CCc2ccccc2C1)c1cc(NC2COC2)ncn1 | 95.9% and 92.8% | 95.6 | 87.6 | 98.1 | 88.8 | 92.6 | 76.3 | 77.1
20 | COc1ccc(S(=O)(=O)Nc2cc(-c3c(O)ccc4ccccc34)c(O)c3ccccc23)cc1 | 7.52% and 4.96% | 34.5 | 0.33 | 0.36 | 0.32 | 0.34 | 0.37 | 0.35
21 | CCN(CC)CC(=O)Nc1c(C)cccc1C [Lidocaine (Alphacaine)] | 113% and 102% | 111 | 106 | 108 | 103 | 105 | 101 | 106

Row | SMILES | cell viability (K562; SRSF2 genotype: SRSF2 P95H/wt) | cell viability (K562; SRSF2 genotype: SRSF2 wt/wt) [%] | cell viability (MARIMO; SRSF2 genotype: SRSF2 P95H/wt) [%] | cell viability (MARIMO; SRSF2 genotype: SRSF2 wt/wt) [%] | cell viability (MOLM14; SRSF2 genotype: SRSF2 P95H/wt) [%] | cell viability (MOLM14; SRSF2 genotype: SRSF2 wt/wt) [%] | cell viability (OCI-AML2; SRSF2 genotype: P95H/wt) [%] | cell viability (OCI-AML2; SRSF2 genotype: wt/wt) [%]
22 | O=[N+]([O-])c1ccc2c(c1)S(=O)(=O)C=C2 [Stattic] | 8.02% and 0.43% | 0.74 | 0.14 | 0.16 | 0.12 | 0.25 | 0.06 | 0.06
23 | Cc1[nH]c(/C=C2\C(=O)Nc3ccc(S(=O)(=O)Cc4c(Cl)cccc4Cl)cc32)c(C)c1C(=O)N1CCC[C@@H]1CN1CCCC1 | 0.5% and 0.24% | 81.8 | 76.3 | 87.6 | 42 | 46.8 | 0.12 | 0.09
24 | CO/N=C(/C(=O)N[C@@H]1C(=O)N2C(C(=O)OCOC(=O)C(C)(C)C)=C(C)CS[C@H]12)c1csc(N)n1 [Cefetamet pivoxil hydrochloride] | 95.8% and 97% | 102 | 95 | 104 | 92.5 | 103 | 107 | 98.1
25 | O=C1CN(/N=C/C=C/c2ccc([N+](=O)[O-])o2)C(=O)N1 [Furagin] | 105% and 103% | 104 | 93.7 | 107 | 105 | 108 | 101 | 108
26 | CN1CCN(c2ccc(-c3ccncc3-c3cc(F)c(O)c(F)c3)cc2)CC1 | 94.2% and 97.1% | 95.9 | 80.1 | 85.4 | 66.4 | 88.8 | 99.5 | 91.1
27 | Nc1c(Br)cc(Br)cc1CN[C@H]1CC[C@H](O)CC1 [Ambroxol HCl] | 103% and 109% | 105 | 106 | 102 | 101 | 107 | 104 | 101
28 | CCOc1cc(CC(=O)N[C@@H](CC(C)C)c2ccccc2N2CCCCC2)ccc1C(=O)O [Repaglinide] | 105% and 100% | 97.6 | 103 | 101 | 102 | 101 | 108 | 116
29 | CCCCC1OC(=O)c2ccccc21 (stereo not drawn) [3-n-Butylphathlide] | 93.7% and 104% | 91.5 | 91.9 | 104 | 99.8 | 96.7 | 90.6 | 94.2
30 | C[C@H](CSC(=O)c1ccccc1)C(=O)N1C[C@@H](Sc2ccccc2)C[C@H]1C(=O)O [Zofenopril calcium] | 106% and 100% | 106 | 104 | 96.9 | 98.3 | 108 | 116 | 121
31 | Cc1cc(C)c(CNC(=O)c2cc(-c3ccc(CN4CCOCC4)cc3)cc3c2cnn3C2CCCC2)c(=O)[nH]1 | 105% and 117% | 120 | 113 | 111 | 104 | 107 | 111 | 106
32 | C=C[C@]1(C)C[C@@H](OC(=O)CSC(C)(C)CNC(=O)[C@H](N)C(C)C)[C@]2(C)[C@H](C)CC[C@]3(CCC(=O)[C@H]32)[C@@H](C)[C@@H]1O [Valnemulin HCl] | 83.2% and 84.6% | 75.3 | 74 | 74.9 | 80.8 | 80 | 60.7 | 65.5
33 | Cc1nccn1CC1CCc2c(c3ccccc3n2C)C1=O (stereo not drawn) [Ondansetron hydrochloride (Zofran)] | 96.1% and 89.4% | 93.8 | 88.4 | 95.6 | 102 | 98.9 | 95.5 | 101
34 | CCOc1ccc(NC(C)=O)cc1 [Phenacetin] | 98.6% and 97.2% | 91.5 | 89.6 | 92.5 | 98.4 | 95.8 | 88.3 | 93.4
35 | O=S(=O)(O)c1cc(O)ccc1O [Calcium Dobesilate] | 104% and 94.7% | 103 | 103 | 110 | 98.4 | 103 | 104 | 103
36 | CCCCC(CC)COC(=O)C(C#N)=C(c1ccccc1)c1ccccc1 (stereo not drawn) [Octocrylene] | 94.2% and 88.6% | 97.5 | 95.1 | 107 | 95.1 | 98.5 | 98.4 | 99.9
37 | C[C@@H]1O[C@@H](O[C@H]2[C@H](O[C@H]3CC[C@@]4(C)[C@@H](CC[C@]5(C)[C@@H]4CC=C4[C@@H]6CC(C)(C)CC[C@]6(C(=O)O)CC[C@]45C)[C@]3(C)CO)OC[C@H](O)[C@@H]2O)[C@H](O)[C@H](O)[C@H]1O | 33.7% and 24.8% | 40.6 | 71.8 | 74.1 | 39 | 45.4 | 45 | 48.8
38 | O=C(NCc1ccncc1)C12CC3CC(C1)CC(c1ccc(Cl)cc1)(C3)C2 | 73.1% and 84.6% | 72.3 | 75.4 | 74.2 | 61 | 57.4 | 64.5 | 55.1
39 | CS(=O)(=O)Nc1ccc([N+](=O)[O-])cc1Oc1ccccc1 [Nimesulide] | 105% and 109% | 99.8 | 102 | 108 | 109 | 103 | 101 | 110
40 | Cn1c(=O)cc(C(=O)Nc2ccc3c(c2)OCCO3)c2ccccc21 | 97.4% and 96% | 94 | 99 | 104 | 102 | 100 | 93.4 | 101
41 | CSc1cccc(Nc2ncc3cc(-c4c(Cl)cccc4Cl)c(=O)n(C)c3n2)c1 | 6.76% and 14.3% | 9.82 | 34.3 | 65.4 | 26.6 | 31.6 | 12.8 | 20.9
